This is an account of results in PubChem BioAssay (Tox21).

Assay [1] is described as follows: qHTS assay to identify small molecule antagonists of the androgen receptor (AR) signaling pathway using the MDA cell line in the presence of 0.5 nM R1881 - cell viability counter screen (AID 1259242). Also: nearly all actives have a fitted effect of over 45% in size. Also: potency is read from the fitted curve at half-maximal effect. As to viability change, negative = cytotoxic: % is scaled to controls: 0 for no effect and ±100 for the full control effect. Particulars: MDA-kb2 viability, CellTiter-Fluor protease fluorescence, 16 h; series mostly up to 92.4 µM. In short, it runs like this:
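R1881 at 0.5 nM final stimulated MDA-kb2 cells during 16 hr compound treatment at 37C. Cytotoxicity read: CellTiter-Fluor fluorescence after 30 min.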
For orientation: qHTS replaces the single test concentration by a dilution series.

Assay [2] in a line: qHTS assay to identify small molecule phospholipidosis (PLD) inducers (AID 1259344; active = well fitted curve in the direction sought with a large enough effect; an effect the other way counts as inactive or inconclusive; also: % is scaled to controls: 0 for no effect and ±100 for the full control effect). Particulars: HepG2 phospholipidosis, LipidTOX Red imaging, 24 h; series mostly up to 38.3 µM. In short, it runs like this:
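Fluorescent phospholipid staining (LipidTOX Red) measured by automated microscopy in fixed HepG2 cells after 24 h treatment; nuclei counterstained with Hoechst 33342; amiodarone as reference inducer.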

Assay [3] can be described thus: qHTS assay to identify small molecule HDAC inhibitors (AID 1259364).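 Also: wild-type HCT-116 cells with endogenous class I/II HDAC activity; top concentration of the series differs between compounds; % is scaled to controls: 0 for no effect and ±100 for the full control effect; nearly all actives have a fitted effect of over 45% in size.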 Particulars: HCT-116 HDAC-Glo I/II luminescence, 2 h; series mostly up to 92.4 µM. An outline of the steps: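 Relative class I and II HDAC activity is taken from the luminogenic signal in HCT-116 cells, with compound exposure 2 hr and reagent development 30 min at room temperature.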
Assay [4] can be described thus: qHTS assay to identify small molecule HDAC inhibitors - cell viability counter screen (AID 1259365). Also: nearly all actives have a fitted effect of over 50% in size. Also: potency is read from the fitted curve at half-maximal effect. As to activity change, negative = cytotoxicity: % is scaled to controls: 0 for no effect and ±100 for the full control effect. Particulars: HCT-116 viability, CellTiter-Glo ATP luminescence, 2 h; series mostly up to 92.4 µM. An outline of the steps:
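Wild-type HCT-116 cells were seeded at 1,500 per well, incubated overnight at 37 C, then exposed to compounds in DMSO for 2hr. Viability was read by CellTiter-Glo luminescence after 30min at room temperature.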

The nature of assay [5]: qHTS assay to identify small molecule agonists of the sonic hedgehog signaling (Shh) pathway - cell viability counter screen (AID 1259366). Also: nearly all actives have a fitted effect of over 50% in size. Also: potency is read from the fitted curve at half-maximal effect. Conditions: NIH/3T3 Gli1-Luc viability, CellTiter-Fluor, 24 h; series mostly up to 92.4 µM. An outline of the steps:
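NIH/3T3-derived 3T3 Gli1-Luc cells (stable Gli1-responsive firefly luciferase reporter) were seeded, rested 4 hr at 37 C/5% CO2, then exposed to compounds in DMSO for 24 hr; viability was read by CellTiter-Fluor fluorescence in the same wells.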

Assay [6] is described as follows: qHTS assay to identify small molecule antagonists of the sonic hedgehog signaling (Shh) pathway - cell viability counter screen (AID 1259367). Also: nearly all actives have a fitted effect of over 55% in size. Also: potency is read from the fitted curve at half-maximal effect. Particulars: NIH/3T3 Gli1-Luc viability, CellTiter-Fluor, 24 h; series mostly up to 42.5 µM. An outline of the steps: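 Using CellTiter-Fluor, viability of Gli1-Luc reporter 3T3 cells is read by fluorescence in the wells used for the Shh luciferase assay. Treatment lasts 23 hr with conditioned medium, then reagent 1 hr at 37C.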

Assay [7] can be described thus: qHTS assay to identify small molecule agonists of the sonic hedgehog signaling (Shh) pathway (AID 1259368; calls by dose curve; also: % is scaled to controls: 0 for no effect and ±100 for the full control effect; nearly all actives have a fitted effect of over 15% in size). Conditions: NIH/3T3 Gli1-Luc reporter, luciferase, 24 h; series mostly up to 92.4 µM. An outline of the steps: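 Mouse fibroblast (NIH/3T3) reporter cells with stably integrated Gli1-Luc were treated 24 hr with compound; firefly luciferase luminescence served as the read-out.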

Assay [8] can be described thus: qHTS assay to identify small molecule antagonists of the sonic hedgehog signaling (Shh) pathway (AID 1259369; calls by dose curve; also: potency is read from the fitted curve at half-maximal effect; nearly all actives have a fitted effect of over 45% in size). Particulars: NIH/3T3 Gli1-Luc reporter, Shh antagonist, luminescence 24 h; series mostly up to 92.4 µM. An outline of the steps: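 Conditioned medium drives Shh signalling in 3T3Gli1-Luc cells; compounds in DMSO co-applied, 24hr at 37 C, then luciferase luminescence.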

Assay [9] is described as follows: qHTS assay to identify small molecule agonists of the estrogen receptor beta (ER-beta) signaling pathway - cell viability counter screen (AID 1259380). Also: nearly all actives have a fitted effect of over 30% in size. Also: potency is read from the fitted curve at half-maximal effect. Particulars: ER-beta-bla HEK293T viability, CellTiter-Glo luminescence, 16 h; series mostly up to 92.4 µM. In short, it runs like this:
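Cells used were ER-beta-UAS-bla HEK293T in medium with 2% charcoal-stripped FBS. They were treated for 16 hr at 37C. Viability came from CellTiter-Glo luminescence.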

Assay [10] can be described thus: qHTS assay to identify small molecule agonists or antagonists of the thyroid stimulating hormone receptor (TSHR) signaling pathway - wild type cell line counter screen (AID 1259384; calls by dose curve; also: % is scaled to controls: 0 for no effect and ±100 for the full control effect). Conditions: HEK293 wild type, cAMP HTRF counter-screen, stronger effect = higher value; series mostly up to 92.4 µM. An outline of the steps:
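Counter screen in untransfected Hek293: compounds (15-point titration, triplicate) plus phosphodiesterase inhibitor Ro20-1724 added after 18 h plating; 30 min RT. Intracellular cAMP via competitive d2/cryptate immunoassay, 1 h incubation.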

For assay [11], the target named is Thyrotropin receptor (Homo sapiens) (UniProt P16473). As to the kind of experiment: qHTS assay to identify small molecule antagonists of the thyroid stimulating hormone receptor (TSHR) signaling pathway (AID 1259385; calls by dose curve; also: % is scaled to controls: 0 for no effect and ±100 for the full control effect; nearly all actives have a fitted effect of over 20% in size). Conditions: TSHR-HEK293 cAMP HTRF, TSH-stimulated antagonist mode; series mostly up to 92.4 µM. An outline of the steps:
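Antagonist mode: compound-treated TSHR-expressing HEK293 cells were stimulated with 1.5 ng/mL TSH (final) in presence of Ro20-1724 for 30 min at RT. HTRF cAMP detection after 1 h; each compound tested at 15 concentrations, triplicate.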

The target in assay [12] is Androgen receptor (Homo sapiens) (UniProt P10275). Nature of the assay: qHTS assay to identify small molecule antagonists of the androgen receptor (AR) signaling pathway using the MDA cell line in the presence of 0.5 nM R1881 (AID 1259243). Also: nearly all actives have a fitted effect of over 50% in size. Also: potency is read from the fitted curve at half-maximal effect. Conditions: MDA-kb2 MMTV-luciferase, R1881 0.5 nM, 16 h; series mostly up to 92.4 µM. In short, it runs like this: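 We exposed MDA-kb2 cells to compounds under 0.5 nM R1881 stimulation for 16 hr at 37C and quantified MMTV-driven luciferase by luminescence.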

A short description of assay [13]: qHTS assay to identify small molecule agonists of the androgen receptor (AR) signaling pathway in the presence of an antagonist - cell viability counter screen (AID 1259379). Also: nearly all actives have a fitted effect of over 25% in size. Also: potency is read from the fitted curve at half-maximal effect. Conditions: MDA-kb2 viability, CellTiter-Fluor, 16 h; series mostly up to 92.4 µM. An outline of the steps: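 A CellTiter-Fluor read-out measured viability of MDA-kb2 reporter cells (MMTV promoter with AR and GR response elements). Treatment: nilutamide 3.0uM final with compounds at 15 concentrations, 16 hr, 37C, 0% CO2.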

The target of assay [14] is Androgen receptor (Homo sapiens) (UniProt P10275). As to the kind of experiment: qHTS assay to identify small molecule agonists of the androgen receptor (AR) signaling pathway in the presence of an antagonist (AID 1259381; calls by dose curve; also: % is scaled to controls: 0 for no effect and ±100 for the full control effect; nearly all actives have a fitted effect of over 15% in size). Conditions: MDA-kb2 MMTV-luciferase, AR agonist + nilutamide, 16 h; series mostly up to 92.4 µM. An outline of the steps: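 Using human MDA-kb2 cells with an MMTV promoter–luciferase construct (AR and GR response elements), agonist activity is scored under 3.0uM nilutamide (final) co-treatment; 16hr incubation, 37C, luminescence readout via ONE-Glo.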

Assay [15] in a line: qHTS assay to identify small molecule antagonists of the estrogen receptor beta (ER-beta) signaling pathway - cell viability counter screen (AID 1259382). Also: nearly all actives have a fitted effect of over 55% in size. Also: potency is read from the fitted curve at half-maximal effect. Particulars: ER-beta-UAS-bla HEK293T viability, CellTiter-Glo luminescence, 16 h; series mostly up to 92.4 µM. An outline of the steps:
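Agonist-stimulated (1nM E2) ER-beta-UAS-bla HEK293T cells are incubated with library compounds for 16 hr at 37C. Cell viability is then assessed in the reporter-assay wells by adding CellTiter-Glo and reading luminescence after 30 min.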

Assay [16] addresses Estrogen receptor (Homo sapiens) (UniProt P03372). As to the kind of experiment: qHTS assay to identify small molecule agonists of the estrogen receptor alpha (ER-alpha) signaling pathway in the presence of an antagonist (AID 1259383; calls by dose curve; also: top concentration of the series differs between compounds; % is scaled to controls: 0 for no effect and ±100 for the full control effect; nearly all actives have a fitted effect of over 15% in size). Particulars: VM7Luc4E2 cells, ERE-luciferase, +ICI-182,780, 22 h; series mostly up to 92.4 µM. In short, it runs like this: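 Using VM7Luc4E2 cells seeded 24hr before treatment, antagonist ICI-182,780 (10.0nM final) was added, followed by compounds at 15 concentrations. Plates incubated 22hr; ONE-Glo luminescence quantified reporter activity.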

Assay [17] shares this target. As to the kind of experiment: qHTS assay to identify small molecule antagonists of the estrogen receptor alpha (ER-alpha) signaling pathway using the BG1 cell line in the presence of 0.1 nM 17-beta-estradiol (AID 1259244). Also: potency is read from the fitted curve at half-maximal effect; nearly all actives have a fitted effect of over 50% in size. Conditions: VM7Luc4E2 (BG1) ERE-luciferase, antagonist mode, 0.1 nM E2, 22 h; series mostly up to 92.4 µM. An outline of the steps:
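VM7Luc4E2; 4xERE-luciferase; 0.1 nM E2 final; 22 h co-incubation, 37C; ONE-Glo luminescence after 30 min at room temperature.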

Assay [18] addresses Estrogen receptor beta (Homo sapiens) (UniProt Q92731). Nature of the assay: qHTS assay to identify small molecule antagonists of the estrogen receptor beta (ER-beta) signaling pathway (AID 1259378; active = well fitted inhibition curve with a large enough effect in the signal ratio in the repeat runs, not every such curve was filed as active; the % refers to the signal ratio; also: potency is read from the fitted curve at half-maximal effect). Particulars: ER-beta-UAS-bla HEK293T, beta-lactamase FRET ratio, 16 h; series mostly up to 92.4 µM. In short, it runs like this:
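Antagonist mode: compounds added to beta-lactamase reporter HEK293T ER-beta-UAS cells stimulated with E2 (1nM final), 16 hr at 37C. LiveBLAzer B/G FRET substrate, 2 hours room temperature, fluorescence read-out.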

Each structure is given as a SMILES string. Values without a mark were called inactive. Results filed as inconclusive are left out. The source made the active and inactive calls. Unless noted, calls follow the shape of the dose curve; as a rule, active = well fitted curve in the direction sought with a large enough effect in the repeat runs; inconclusive = weak or mixed curves; inactive = no such curve, though single readings can be large; an effect the other way counts as inactive or inconclusive.

Sequence of Thyrotropin receptor (Homo sapiens) (P16473 whole entry, looked up): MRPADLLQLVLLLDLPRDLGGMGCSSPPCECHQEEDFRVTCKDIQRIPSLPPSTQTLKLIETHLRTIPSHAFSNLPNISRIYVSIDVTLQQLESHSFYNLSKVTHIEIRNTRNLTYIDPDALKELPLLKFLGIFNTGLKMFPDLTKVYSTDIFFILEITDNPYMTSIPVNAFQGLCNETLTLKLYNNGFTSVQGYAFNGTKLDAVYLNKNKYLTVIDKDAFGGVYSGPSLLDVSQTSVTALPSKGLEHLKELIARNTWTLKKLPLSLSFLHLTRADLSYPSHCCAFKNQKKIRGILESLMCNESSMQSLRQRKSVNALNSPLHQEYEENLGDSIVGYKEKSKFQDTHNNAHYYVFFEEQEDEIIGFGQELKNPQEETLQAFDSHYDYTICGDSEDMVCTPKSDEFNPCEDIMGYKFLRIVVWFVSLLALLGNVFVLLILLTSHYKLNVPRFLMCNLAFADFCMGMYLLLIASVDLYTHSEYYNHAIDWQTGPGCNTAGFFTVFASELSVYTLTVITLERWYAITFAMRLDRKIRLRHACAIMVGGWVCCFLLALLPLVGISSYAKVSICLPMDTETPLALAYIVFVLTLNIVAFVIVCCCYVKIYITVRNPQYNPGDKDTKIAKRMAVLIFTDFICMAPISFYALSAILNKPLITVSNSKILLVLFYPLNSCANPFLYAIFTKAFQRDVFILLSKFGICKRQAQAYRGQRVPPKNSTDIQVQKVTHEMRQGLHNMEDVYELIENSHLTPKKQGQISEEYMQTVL
Sequence of Estrogen receptor (Homo sapiens) (P03372 whole entry, looked up): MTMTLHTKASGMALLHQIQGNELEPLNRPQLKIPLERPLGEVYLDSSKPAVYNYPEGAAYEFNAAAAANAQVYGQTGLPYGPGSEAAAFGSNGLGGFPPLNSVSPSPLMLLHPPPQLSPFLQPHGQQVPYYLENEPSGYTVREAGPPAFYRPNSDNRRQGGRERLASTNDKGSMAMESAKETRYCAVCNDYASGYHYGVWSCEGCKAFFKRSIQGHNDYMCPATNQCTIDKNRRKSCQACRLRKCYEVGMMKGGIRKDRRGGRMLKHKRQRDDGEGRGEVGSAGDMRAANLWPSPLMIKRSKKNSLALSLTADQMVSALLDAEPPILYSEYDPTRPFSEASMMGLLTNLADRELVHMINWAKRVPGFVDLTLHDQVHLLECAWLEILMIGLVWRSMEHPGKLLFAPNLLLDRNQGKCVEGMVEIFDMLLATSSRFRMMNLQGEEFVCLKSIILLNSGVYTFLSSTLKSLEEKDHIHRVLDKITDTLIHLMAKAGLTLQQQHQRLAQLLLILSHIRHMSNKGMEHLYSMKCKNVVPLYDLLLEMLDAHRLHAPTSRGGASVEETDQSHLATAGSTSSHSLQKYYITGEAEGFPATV
Sequence of Androgen receptor (Homo sapiens) (P10275 whole entry, looked up): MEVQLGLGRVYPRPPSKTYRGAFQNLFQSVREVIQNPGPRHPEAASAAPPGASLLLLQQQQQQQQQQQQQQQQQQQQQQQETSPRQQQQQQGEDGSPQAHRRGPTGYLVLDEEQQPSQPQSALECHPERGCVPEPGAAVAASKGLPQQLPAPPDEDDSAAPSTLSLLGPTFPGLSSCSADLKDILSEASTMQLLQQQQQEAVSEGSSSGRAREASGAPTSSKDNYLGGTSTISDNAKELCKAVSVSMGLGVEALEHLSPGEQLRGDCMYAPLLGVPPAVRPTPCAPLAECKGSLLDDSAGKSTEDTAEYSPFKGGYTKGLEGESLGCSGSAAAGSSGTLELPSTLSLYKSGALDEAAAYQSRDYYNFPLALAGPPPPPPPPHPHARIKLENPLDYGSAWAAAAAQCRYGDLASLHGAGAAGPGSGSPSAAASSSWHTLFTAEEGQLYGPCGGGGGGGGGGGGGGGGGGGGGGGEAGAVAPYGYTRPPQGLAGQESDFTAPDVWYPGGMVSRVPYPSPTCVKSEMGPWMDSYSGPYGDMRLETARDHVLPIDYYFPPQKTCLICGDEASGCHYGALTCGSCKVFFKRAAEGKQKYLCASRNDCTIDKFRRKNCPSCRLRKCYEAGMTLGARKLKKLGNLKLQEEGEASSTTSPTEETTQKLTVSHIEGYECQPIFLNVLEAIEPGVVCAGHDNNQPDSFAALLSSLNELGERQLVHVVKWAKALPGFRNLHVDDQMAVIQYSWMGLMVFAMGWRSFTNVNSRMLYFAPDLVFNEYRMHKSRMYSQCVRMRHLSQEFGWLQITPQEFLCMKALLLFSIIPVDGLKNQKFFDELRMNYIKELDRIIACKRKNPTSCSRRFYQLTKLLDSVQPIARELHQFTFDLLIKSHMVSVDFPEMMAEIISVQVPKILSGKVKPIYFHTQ
Sequence of Estrogen receptor beta (Homo sapiens) (Q92731 whole entry, looked up): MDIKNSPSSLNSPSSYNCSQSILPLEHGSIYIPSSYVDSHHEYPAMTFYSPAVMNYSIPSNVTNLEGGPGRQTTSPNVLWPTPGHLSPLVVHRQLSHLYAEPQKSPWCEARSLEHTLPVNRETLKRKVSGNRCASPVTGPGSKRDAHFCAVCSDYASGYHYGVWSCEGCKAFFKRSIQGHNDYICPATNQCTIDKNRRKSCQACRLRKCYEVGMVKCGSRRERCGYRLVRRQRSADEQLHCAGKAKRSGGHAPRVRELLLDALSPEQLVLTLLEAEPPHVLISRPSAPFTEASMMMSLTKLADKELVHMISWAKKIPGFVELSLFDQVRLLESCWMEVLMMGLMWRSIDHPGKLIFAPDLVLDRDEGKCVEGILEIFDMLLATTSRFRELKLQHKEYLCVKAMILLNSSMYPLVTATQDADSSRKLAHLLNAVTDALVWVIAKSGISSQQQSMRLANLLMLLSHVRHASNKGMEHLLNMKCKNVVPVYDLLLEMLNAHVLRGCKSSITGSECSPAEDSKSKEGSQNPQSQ

On to `O=C(Nc1ccc(Oc2ccc(Cl)cc2)c(Cl)c1)c1cc(I)cc(I)c1O`, for which the Potency result in assay [1], in assay [2], in assay [3], in assay [4], in [5] and in assay [6] was “inactive” each time. Moreover, the Potency result in [7] and in [11] was “inactive” each time. For the same compound, the Potency in [8] is 29.8 µM (active); in assay [9] it was 11.9 µM (active). Also, the compound was classed as inactive in assay [10].
Turning to `O=C(OCC1CO1)C1CCCCC1C(=O)OCC1CO1` (centres undefined), the Potency result in [1], in [12], in assay [3], in assay [4], in assay [7] and in [13] was “inactive” in each case. Besides, the Potency entry in [9], in [14], in assay [15] and in assay [11] was “inactive” each time. The Potency in [5] and in assay [6] was 13.7 µM (active) each time. For the same compound, the compound was called inactive in [10].
In the case of `OCCN(CCO)c1nc(N2CCCCC2)c2nc(N(CCO)CCO)nc(N3CCCCC3)c2n1`, the Potency result in [2], in assay [3], in assay [4], in assay [7], in assay [14] and in assay [15] was “inactive” throughout. Also, the Potency entry in assay [16] was “inactive”. Besides, the Potency in assay [8] was 2.11 µM (active).
Take `O=C(OC[C@H]1O[C@@H](OC(=O)c2cc(O)c(O)c(OC(=O)c3cc(O)c(O)c(O)c3)c2)[C@H](OC(=O)c2cc(O)c(O)c(OC(=O)c3cc(O)c(O)c(O)c3)c2)[C@@H](OC(=O)c2cc(O)c(O)c(OC(=O)c3cc(O)c(O)c(O)c3)c2)[C@@H]1OC(=O)c1cc(O)c(O)c(OC(=O)c2cc(O)c(O)c(O)c2)c1)c1cc(O)c(O)c(OC(=O)c2cc(O)c(O)c(O)c2)c1`: the viability change, negative = cytotoxic in assay [1] was -18.2% [at 19 µM]. Besides, the Potency result in assay [2] was “inactive”. The activity change, negative = inhibition in assay [3] is 4.81% [at 19 µM]. For the same compound, the Potency was 11.7 µM (active) in assay [5], 6.57 µM (active) in assay [6] and 5.22 µM (active) in assay [8]. Also, the activity change in assay [7] was -2.95% [at 18.9 µM, stronger effect = higher value]. Also, the activity change, negative = cytotoxicity in [15] is -6.33% [at 19 µM].
Take `CCCCCCCCCCCCCCCCCC[N+](C)(C)Cc1ccccc1`: the Potency in assay [1] is 49 µM (active); in assay [12], 17.4 µM (active); in [17], 55 µM (active); in assay [4] it was 61.7 µM (active); in assay [5], 24.6 µM (active); in assay [6], 30.9 µM (active). The Potency was 0.155 µM (active) in [8], 55 µM (active) in [13], 24.6 µM (active) in [9] and 27.6 µM (active) in assay [15]. The Potency entry in assay [3], in [7], in [14], in assay [16] and in [11] was “inactive” throughout. Moreover, the outcome in [10] was inactive.
As for `NC(=O)N1C(=O)C(C(=O)c2cc(Cl)cs2)c2cc(F)c(Cl)cc21` (centres undefined), the Potency result in [12], in [3], in [7], in [14], in assay [16] and in assay [11] was “inactive” each time. The Potency is 27.3 µM (active) in assay [5]; 27.3 µM (active) in [6]; 17.2 µM (active) in assay [18]; 7.7 µM (active) in assay [13]; 30.6 µM (active) in assay [9]; 30.6 µM (active) in assay [15]. Moreover, the result in assay [10] was inactive.
